Bioassay records deposited in PubChem by several laboratories.
Mtb FBA inh – Mtb fructose-bisphosphate aldolase inhibition; inhibition, % at 1 µM; P9WQA3; 360,000 tested, 2.3% active; AID 588726; purified M. tuberculosis FBA, fluorescence read-out; in the data active = inhibition above about 27%;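 also: 0% = vehicle and 100% = reference inhibitor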
Target sequence (P9WQA3 whole entry, looked up): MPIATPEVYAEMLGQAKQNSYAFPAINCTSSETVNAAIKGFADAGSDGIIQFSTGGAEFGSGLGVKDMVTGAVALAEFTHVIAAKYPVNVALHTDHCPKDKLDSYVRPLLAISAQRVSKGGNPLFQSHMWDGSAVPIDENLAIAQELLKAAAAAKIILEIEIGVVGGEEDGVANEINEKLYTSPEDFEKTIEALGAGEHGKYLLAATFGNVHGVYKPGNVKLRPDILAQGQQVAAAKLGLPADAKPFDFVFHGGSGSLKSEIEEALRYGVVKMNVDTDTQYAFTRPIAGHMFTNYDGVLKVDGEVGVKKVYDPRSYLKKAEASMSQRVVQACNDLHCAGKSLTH
Rv3671c inh – Rv3671c (M. tuberculosis) protease inhibition; inhibition, % at 5.96 µM; AID 2606; 320,000 tested, 0.048% active; in the data active = inhibition above about 38%;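 also: extracellular domain of Rv3671c used as enzyme; 0% = enzyme with DMSO and 100% = no enzyme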
UGM FP inh – blocks M. tuberculosis UGM enzyme. inhibition, % at 10 µM. AID 504406. purified UGM, fluorescence polarization probe displacement. P9WIQ1. 320,000 tested, 0.06% active; in the data active = inhibition above about 10%, passing the limit was not always enough
Mtb betalactam – beta-lactam sensitization of Mtb H37Rv. 330,000 tested, 0.27% active. AID 434955. inhibition, % at 25 µM. M. tuberculosis H37Rv growth with meropenem, percent inhibition; call rule not given here;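 also: growth measured after seven days incubation then overnight dye step; 0% = bacteria only wells and 100% = bacteria with antibiotic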
GDH-TPI inh – counter-screen for M. tuberculosis FBA inhibitors: GDH-TPI coupled enzymes. 360,000 tested, 1.2% active. GDH-TPI coupled enzyme counterscreen, NADH absorbance. inhibition, % at 4.8 µM; in the data active = inhibition above about 30%;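 also: 0% = DMSO wells and 100% = wells lacking the enzyme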
PriA SSB inh – K. pneumoniae PriA-SSBct interaction inhibition; inhibition, % at 33 µM; AID 1272365; 430,000 tested, 0.6% active; AlphaScreen SSBct-PriA binding, biotinylated peptide; in the data active = inhibition mostly above about 37%, no sharp cut-off; inactive = mostly below about 20%;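 also: plate controls were negative control peptide for no effect and reference peptide for full effect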
* marks the source's active call; other numbers are inactive results. Rows were chosen to be rich in hits. Some 3.2% of all compounds tested hit in one or more screens of this group.

`O=C(N/N=C/c1cccnc1)c1ccc([N+](=O)[O-])cc1` gave Mtb FBA inh -3, Rv3671c inh 5, UGM FP inh 1, Mtb betalactam 28 and GDH-TPI inh 24.
CCCOc1ccc(C2C(C(=O)OC)=CN(CCOC)C=C2C(=O)OC)cc1 was read as Mtb FBA inh active, Rv3671c inh 9, UGM FP inh -1, Mtb betalactam -5, GDH-TPI inh -3 and PriA SSB inh -23.
For Nc1nc2ccccc2n1/N=C/c1ccc2c(c1)OCO2 the results were Mtb FBA inh 1, Rv3671c inh 2, UGM FP inh 2, Mtb betalactam 68, GDH-TPI inh 49* and PriA SSB inh inactive.
Screening COc1ccc(C=NNC(=O)c2ccc3nc[nH]c3c2)c(OC)c1 returned PriA SSB inh 2.
`Cc1ccc(N2C(=O)c3ccccc3C2C(=O)c2ccc(O)cc2O)cc1` (centres undefined) gave Mtb FBA inh -5, Rv3671c inh 1, UGM FP inh 0, Mtb betalactam 1, GDH-TPI inh 43* and PriA SSB inh -15.
`CCOC(=O)c1ccc(N/C=C2\CCCCC2=O)cc1` gave Mtb FBA inh 0, Rv3671c inh -5, UGM FP inh 4, Mtb betalactam 98, GDH-TPI inh 24 and PriA SSB inh -20.
Cc1ccc2nc3c(cc(C(=O)NC4CCCC4)c(=N)n3C3CCCCC3)c(=O)n2c1 was read as Mtb FBA inh 134*, Rv3671c inh 0, UGM FP inh 4, Mtb betalactam 7, GDH-TPI inh 14 and PriA SSB inh 1.
COc1cc(OC)c(OC)cc1/C=N/NC(=S)NCC1CCCO1 (centres undefined) was read as Mtb FBA inh 14, Rv3671c inh 2, UGM FP inh 0, Mtb betalactam -2 and GDH-TPI inh 34*.
For C[C@H](Oc1ccccc1)C(=O)NCCn1ccnc1-c1ncccn1 the results were PriA SSB inh 93*.
`CC(=NNC(=O)c1cccc(S(=O)(=O)N2CCCC2)c1)c1ccc(OCC(=O)N(C)C)cc1` gave PriA SSB inh -12.
`Cc1cc(C(=O)Nc2ccccc2S(C)(=O)=O)no1` gave PriA SSB inh 3.
Screening Cc1cccc(Nc2ccccc2)c1 returned Mtb FBA inh 0, Rv3671c inh 6, UGM FP inh 2, Mtb betalactam -15, GDH-TPI inh -11 and PriA SSB inh -9.
Screening CCCCN(C(=O)C(=O)c1c[nH]c2ccccc12)c1ccccc1 returned PriA SSB inh 5.
For O=C(CSC1=NS(=O)(=O)c2cc(F)ccc2N1)Nc1ccc(OC(F)(F)F)cc1 the results were PriA SSB inh -3.
`O=C(Cc1ccc(NC(=O)c2cncc(Br)c2)cc1)NCC(F)(F)F` gave PriA SSB inh -7.
`COc1ccc(C)cc1NC(=O)CSc1ccc(-c2ccccn2)nn1` gave Mtb FBA inh 0, Rv3671c inh -13, UGM FP inh -5, Mtb betalactam 100, GDH-TPI inh -1 and PriA SSB inh 52*.
`O=C(CC1CCCCN1S(=O)(=O)c1cccs1)NCc1cccnc1` (centres undefined) gave PriA SSB inh 15.
`CCN1C(=O)/C(=C/N(C)C)c2ccccc21` gave Mtb FBA inh -1, Rv3671c inh 3, UGM FP inh -1, Mtb betalactam 3, GDH-TPI inh 37* and PriA SSB inh -10.
For C=CCN(CC=C)S(=O)(=O)c1ccc(C(=O)Nc2ccc(S(=O)(=O)Nc3nnc(CC)s3)cc2)cc1 the results were PriA SSB inh 0.
For CN(C)CCOCCOc1ccc(Cl)cc1Br the results were Mtb FBA inh 0, Rv3671c inh 14, UGM FP inh -1, Mtb betalactam 1, GDH-TPI inh 4 and PriA SSB inh -3.
Cc1cc(C(=O)N/N=C/c2ccc([N+](=O)[O-])o2)c(C)o1 was read as Mtb FBA inh 1, Rv3671c inh 0, UGM FP inh 2, Mtb betalactam 100, GDH-TPI inh 41* and PriA SSB inh inactive.
For CC(=O)c1ccc(C(=O)N(CCn2cccn2)c2nc3c(C)cc(C)cc3s2)cc1 the results were PriA SSB inh -5.
`Cc1ccc2nc(-c3ccc(NC(=O)COC(=O)c4ccc(Br)o4)cc3)sc2c1` gave Mtb FBA inh 21, Rv3671c inh -15, UGM FP inh -3, Mtb betalactam 3, GDH-TPI inh 25 and PriA SSB inh -4.
Screening Cc1cc(NC(=O)C(=O)NCCc2ccc3c(c2)CCCN3C)c2ccccc2n1 returned PriA SSB inh 42*.
For CC(C)n1c(=O)c2ccccc2n1Cc1cn(Cc2cccnc2)nn1 the results were Mtb FBA inh 154*.
C=C(Cl)COc1ccc2c(CCC)cc(=O)oc2c1 was read as Mtb FBA inh 16, Rv3671c inh 5, UGM FP inh -1, Mtb betalactam 6, GDH-TPI inh 9 and PriA SSB inh -51.
Screening COc1ccccc1Oc1c(C)oc2c(CN3CCOCC3)c(O)ccc2c1=O returned Mtb FBA inh 181*, Rv3671c inh 8, UGM FP inh 0, Mtb betalactam 2, GDH-TPI inh 21 and PriA SSB inh 2.
For Cn1c(CC(=O)Nc2ccc(Cl)c(Cl)c2)n[nH]c1=S the results were Mtb FBA inh 55*, Rv3671c inh 1, UGM FP inh 0, Mtb betalactam 0, GDH-TPI inh -1 and PriA SSB inh 3.
